Compound activity as filed in PubChem.
M1 ag: human M1 muscarinic receptor agonists, primary screen, Fluo-8 calcium fluorescence, CHO-K1 cells, HTS; activation, % at 3 µM; Muscarinic acetylcholine receptor M1 (Homo sapiens), P11229; 360,000 compounds, 0.33% hits; CHO-K1 hM1, agonist mode; 0% DMSO, 100% acetylcholine EC100;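 active = activation above the run's mean compound activation plus 3 SD, cut at about 16% in these data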;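 also: peak over basal fluorescence ratio within a 140 s kinetic read after compound addition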
Target sequence (P11229 whole entry, looked up): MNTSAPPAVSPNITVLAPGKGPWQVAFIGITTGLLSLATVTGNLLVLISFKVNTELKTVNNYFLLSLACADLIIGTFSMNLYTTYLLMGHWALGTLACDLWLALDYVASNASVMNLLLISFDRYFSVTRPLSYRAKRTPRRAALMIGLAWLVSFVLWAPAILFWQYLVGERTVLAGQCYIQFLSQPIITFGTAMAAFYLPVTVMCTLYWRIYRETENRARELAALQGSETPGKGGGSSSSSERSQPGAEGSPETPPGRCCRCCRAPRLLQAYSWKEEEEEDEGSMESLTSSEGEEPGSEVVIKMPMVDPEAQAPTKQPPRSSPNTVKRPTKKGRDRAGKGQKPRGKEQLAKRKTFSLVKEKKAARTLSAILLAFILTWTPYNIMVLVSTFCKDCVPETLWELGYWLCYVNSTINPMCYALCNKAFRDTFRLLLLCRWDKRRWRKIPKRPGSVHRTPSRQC
CHO-K1 Ca ag: counter-screen for M1 agonists: effect in parental CHO-K1 cells; Fluo-8 calcium fluorescence; scaled to maximal ATP response, vehicle zero; activation, % at 3 µM; 360,000 compounds, 0.48% hits; AID 602248, 2012; in the data active = activation above about 15%;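 also: untransfected CHO-K1 host cells lacking M1 receptor as counterscreen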
CHO-K1 Ca PAM: nonselective calcium activators in parental CHO-K1 cells, primary screen, counter-screen for M1 PAM project, cell-based, Fluo-8 calcium fluorescence, full deck, 1536-well. ATP EC20; 0% at ATP EC20, 100% at ATP max. 360,000 compounds, 0.02% hits. activation, % at 3 µM;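 active = activation above the run cutoff, the mean activation of all test compounds plus 3 SD, cut at about 40% in these data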;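 also: peak over basal fluorescence ratio in a 140 s read after ATP addition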
M1 antag: human M1 muscarinic receptor antagonists, primary screen, CHO-K1 cells, Fluo-8 calcium fluorescence, 1536-well | Muscarinic acetylcholine receptor M1 (Homo sapiens), P11229 | inhibition, % at 3 µM | AID 588852, 2011 | CHO-K1 hM1, ACh EC80 antagonist | 360,000 compounds, 1.3% hits;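 active = percent inhibition above its own plate's cutoff, namely the mean of that plate's compound wells plus 3 SD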;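 also: peak over basal fluorescence ratio during 140 s after agonist addition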
CHRM1 PAM: human M1 muscarinic receptor positive allosteric modulators, primary screen, CHO-K1 cells, Fluo-8 calcium fluorescence, 1536-well. Muscarinic acetylcholine receptor M1 (Homo sapiens), P11229. CHO-K1 hM1, ACh EC20; 0% = ACh EC20, 100% = maximal ACh. activation, % at 3 µM. 360,000 compounds, 0.088% hits. AID 588819, 2011; in the data active = activation above about 19%, passing the limit was not always enough
CHO-K1 Ca antag: counter-screen for M1 antagonists: effect in parental CHO-K1 cells. ATP-induced calcium, Fluo-8 fluorescence. inhibition, % at 3 µM. 360,000 compounds, 0.6% hits. AID 602250;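 active = inhibition above a per-plate cutoff, the plate's mean sample inhibition plus 3 SD, cut at about 24% in these data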
Of the large screens only hits and unclear results are named; the others gave an inactive call. This is a sample that favours compounds with a hit; in the whole collection about 2.4% have one here.

Cn1c(CCN2CCN(c3ccccc3)CC2)nc2cc(NC(=O)c3ccco3)ccc21	M1 antag 45.7
Cc1cccc(Nc2nc(-c3c(C)nc4ccccn34)cs2)c1	M1 antag 37.0
O=C(Nc1ccc(Br)c(Cl)c1)c1ccco1	none
N#CC(C#N)=C(Nc1ccc(F)cc1)SCc1cccc(Br)c1	CHO-K1 Ca antag 26.0
C/C(=C/c1ccccc1)C(=O)N1CCN(c2ccc(F)cc2)CC1	CHO-K1 Ca ag 15.7
O=S(=O)(c1cnccc1N1CCN(CCO)CC1)N1CCCC1	none
CCOC(=O)C1CCCN(C2CCN(Cc3nc(-c4ccccc4)no3)CC2)C1 (stereo not drawn)	M1 ag 42, M1 antag 42
O=C(CN1C(=O)c2ccccc2S1(=O)=O)N1CCc2ccccc2C1	CHO-K1 Ca antag 25.0
CCCCCCCCCC[N+](C)(C)CC/C=C1/c2ccccc2Sc2ccc(Cl)cc21	M1 antag 82.5
Cc1c(CC(=O)N[C@H](C(=O)O)C(C)C)c(=O)oc2cc3c(cc12)CCC(C)(C)O3	none
COC(=O)C1=C(C(=O)OC)[C@@H]2N(C)c3ccccc3[C@@]23C[C@@H](CO)N(C(=O)C2CCC2)C3=N1	none
N#CC1=C(N2CCCCC2)c2cc3c(n2C1=O)CCCC3	M1 antag 35
O=C(c1ccccc1)C(Nc1ccccn1)c1ccccc1 (stereo not drawn)	M1 antag 35
Cc1cc(C)nc(NC(=O)c2cc(Br)ccc2Cl)n1	none
CC(C)NC(=S)NC(=O)c1ccc(Cl)cc1Cl	none
CC(C)c1ccc([C@@H]2O[C@H](C)CC3=C2C(=O)OC(C)(C)O3)cc1	none (no result: M1 ag, M1 antag, CHRM1 PAM)
CCCCN(S(=O)(=O)c1ccccc1)S(=O)(=O)c1ccccc1	none
O=C(NCc1ccncc1)C1Cc2c(-c3ccccc3Oc3ccccc3)ccnc2O1 (stereo not drawn)	none
COc1ccc(CN2CCCC(C(=O)Nc3cccc(-n4cccn4)c3)C2)cc1 (stereo not drawn)	none
Cc1cc(C)nc(/N=C(\N)N(Cc2ccccc2)Cc2ccccc2)n1	M1 antag 100
Cn1ccnc1C1CCCCN1C(=O)c1cc(COc2ccc(F)cc2Cl)on1 (stereo not drawn)	M1 antag 36
NC(=O)c1nsc(C(=O)N(Cc2cccnc2)C(C(=O)NCc2ccc(F)cc2)c2ccc(F)cc2)c1N (stereo not drawn)	none
O=C1N/C(=N\S(=O)(=O)c2ccccc2)S/C1=C\c1cc([N+](=O)[O-])ccc1O	M1 ag 32.3, CHO-K1 Ca ag 19.2
COc1ccc(-c2ccc(C(=O)N3CCOCC3)c3occc23)c(C)c1	none
CCCCNc1c(-c2ccc(OC)c(Sc3ccc(OC)cc3)c2)nc2cnccn12	none
Cc1cccc(OCC(=O)Nc2ccc(NC(=O)c3ccco3)cc2)c1	none
Cc1ccc(S(=O)(=O)N2CCC(C(=O)O)CC2)cc1C(=O)O	none
Cc1ccc2nc(Nc3ccccc3)c(/C=N/O)c(=O)n2c1	CHO-K1 Ca antag 26.3
CCc1ccccc1NC(=O)Nc1cc(F)ccc1F	CHO-K1 Ca ag 25
C=CC[C@@H](CC(=O)N[C@@H](CO)Cc1ccccc1)C(=O)NCCOC(=O)[C@@H](CC=C)Cc1ccc(F)cc1	CHO-K1 Ca antag 24
CC(C)Nc1nc(Nc2ccc(C(N)=O)cc2)c2sccc2n1	none
CC(C)Cn1c(N)c(C(=O)COC(=O)Cc2cccc(C(F)(F)F)c2)c(=O)n(C)c1=O	M1 antag 38
CC1CCC(C(C)C)C(OC(=O)C[n+]2cc(-c3ccc(Cl)cc3)n3c2CCCCC3)C1 (stereo not drawn)	M1 antag 74.6
COc1cn(-c2ccccc2)nc1C(=O)NCc1ccccc1	CHRM1 PAM 33
CC(C)C[C@@H]1CN=C(N)N1C[C@@H]1CCCN1C[C@@H](C(C)C)N1C[C@@H](Cc2ccccc2)N(CCCC2CCCC2)C1=N	none
Cc1cc(NC(=O)Nc2ccccc2F)ccc1Br	CHO-K1 Ca antag 24.7
Cc1ccccc1NC(=O)CSc1ccsc1[N+](=O)[O-]	none
CC1(C)Cc2cccc(OCC(=O)Nc3ccccc3N3CCOCC3)c2O1	M1 antag 29.7
CC1CCCC(NC(=O)/C=C/c2c(F)cccc2Cl)C1C (stereo not drawn)	none
COc1ccccc1N1CCN(C2=Nc3cccc4cccc2c34)CC1	M1 antag 88.9
CC(Oc1ccc(Br)cc1)C(=O)Nc1ccc(S(=O)(=O)Nc2nccs2)cc1 (stereo not drawn)	none
COc1ccc(S(=O)(=O)N(CC(=O)NCC2CCCO2)c2ccc(F)cc2)cc1OC (stereo not drawn)	CHO-K1 Ca antag 26
CCC1(C)CC(C#N)(C#N)C(=O)NC1=O (stereo not drawn)	none
O=C(NCCN1CCOCC1)C1CCN(c2ncnc3c2sc2cccc(F)c23)CC1	none
CN(CC(=O)Nc1cccc(F)c1)CC(=O)Nc1cccc(S(=O)(=O)N(C)c2ccccc2)c1	none
CCN(CC)C(=O)Cn1cc(C(=O)C(=O)N2CCN(c3ccc([N+](=O)[O-])cc3)CC2)c2ccccc21	none
S=c1nc(-c2ccccc2)c(-c2ccccc2)n[nH]1	none
COc1ccc(-n2nnnc2C(c2cc3ccccc3o2)N2CCN(C/C=C/c3ccccc3)CC2)cc1 (stereo not drawn)	M1 antag 58
CCO[C@H]1OC(C(=O)N2CCCCCCC2)=C[C@@H](C)[C@@H]1CCCO	none
COc1ccc(NC(=O)c2c(F)c(F)c(F)c(F)c2F)cc1Cl	CHO-K1 Ca antag 32
Cc1ccc(S(=O)(=O)NCCC(=O)OCc2ccc([N+](=O)[O-])cc2)cc1C	none
O=C(c1ccccc1)c1c2c(cc3sc4ccccc4[n+]13)-c1cccc3cccc-2c13	M1 ag 34, CHO-K1 Ca ag 24, M1 antag 46, CHO-K1 Ca antag 24
Cc1ccc(S(=O)(=O)CCC(=O)OCC(=O)c2c(N)n(CC(C)C)c(=O)n(C)c2=O)cc1	CHO-K1 Ca ag 18
COc1ccc(CNC(C)CCc2ccccc2)cc1 (stereo not drawn)	none
COc1cc(C(=O)NCCOc2cc(C)ccc2C(C)C)cc(OC)c1OC	CHO-K1 Ca ag 16
CCCCN(CC)CCCNC(=O)c1cn(-c2ccc(OC)cc2)c(=O)c2ccccc12	none
Cc1nn(C)c(C(=O)N/N=C/c2ccccc2)c1[N+](=O)[O-]	M1 antag 21
COc1ccc(C(=O)C2CCCN(Cc3cnc(N4CCOCC4)s3)C2)c(OC)c1 (stereo not drawn)	none
Cc1ccc(C(C)C)c(OCCNC(=O)c2cncc(Br)c2)c1	none
COC(=O)CSc1nnc2n(-c3ccc(OC)cc3)c(=O)c3c4c(sc3n12)CCCCC4	CHO-K1 Ca antag 24
